Assay results published in PubChem BioAssay (NCI).
This is part of a sample that, as a whole, favours compounds with a hit. Of some 79,000 tested, about 15% had one in any assay. A number with no mark means an inactive call. Calls of active or inactive are those of the source. Rule as the data show it: active = growth inhibition above about 70%; inactive = the rest.

Assay: NCI Yeast Anticancer Drug Screen. Data for the rad50 strain (AID 155);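 also: 0% = growth of vehicle-only cultures of the same strain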
Settings: S. cerevisiae rad50 strain growth inhibition; at 50.0 µM; active compounds read high
How it was run: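 Relative growth inhibition (compound vs vehicle) was measured in yeast with a defined repair-gene alteration.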

| Structure (SMILES) | growth inhibition [%] |
| --- | --- |
| Cn1c2ccccc2c2nnc(NCCCCO)nc21 | 10.4 |
| O=C(c1ccccc1)c1ccc(-c2ccc(O)cc2)cc1 | 37.7 |
| CC(=O)C[n+]1ccc(C)cc1Sc1ccccc1C | 8.4 |
| CC(=O)c1cccs1 | -9.65 |
| Oc1ccc(CCC2CCNc3ccccc32)cc1 (configuration not stated) | 0.35 |
| Cc1ccc(O)c(N)c1 | 2.1 |
| O=[N+]([O-])c1ccc(-c2nc(N(CCO)CCO)c3ccccc3n2)o1 | 41.8 |
| O=C(Nc1c(Cl)cc(Cl)cc1Cl)ON=C1CCCCC1 | 1.2 |
| C/C(=N\N=C(/C)c1cccc([N+](=O)[O-])c1)c1cccc([N+](=O)[O-])c1 | -5.75 |
| Oc1ccc2ccccc2c1CN1CCOCC1 | 26.9 |
| CC(=O)N(C)N=Nc1ccc(C)cc1 | 3.7 |
| CC(=O)c1cc(O)ccc1O | -6.45 |
| CCOC(=O)C(CCC#N)(CCC#N)C(=O)OCC | 39.5 |
| C=CCOc1ccc(Cl)cc1Cl | 1.65 |
| CCOP(=O)(NC(c1ccccc1)c1ccccc1)OCC | 21.9 |
| CC(O)C(F)(F)C(F)(F)C(F)(F)F (configuration not stated) | 7.8 |
| CC(=O)c1cccc(O)c1 | 5.8 |
| Cc1ccc(N2C(=O)c3cccc4c(N)c(S(=O)(=O)O)cc(c34)C2=O)cc1 | -33.5 |

| Structure (SMILES) | growth inhibition [%] |
| --- | --- |
| CN(C)c1ncnc2c1cnn2C | -9.55 |
| CCOc1ccc2c(c1)c(C)cc(C)[n+]2CC | 4.45 |
| O=C(O)c1ccc(OCc2ccccc2)cc1 | 12.6 |
| O=S(Cc1ccccc1)/C(=C/NC(=S)Nc1ccccc1)c1ccccc1 (configuration not stated) | -26.7 |
| CC(c1ccccc1)N1C(=O)CSC1=S (configuration not stated) | 37.1 |
| O=C1C=C[C@H](O)[C@@]2(CO)O[C@@H]12 | 5.85 |
| O=C1C=Cc2ccccc2/C1=C/c1[nH]c(=O)[nH]c1O | -21.1 |
| Cc1ccc(S(N)(=O)=O)cc1Cl | 10.1 |
| C/C(=N\Nc1ccc([N+](=O)[O-])cc1[N+](=O)[O-])c1ccc(Br)cc1 | -8.7 |
| C1CCc2onc(-c3noc4c3CCCCC4)c2CC1 | -9.45 |
| CCCCCCCCCCC(=O)CCCCCCCCCC | 7.15 |
| COC(=O)Cc1cc(COC(C)=O)ccc1C | 0.05 |
| COc1ccc2c(Cl)cc(NC(=O)Nc3c(C)cccc3C)nc2c1 | 5.8 |
| CCOC(=O)c1ccc(Nc2sc(C(=O)c3ccc(Br)cc3)c(N)c2C#N)cc1 | -9.4 |
| CCOC(=O)c1c[nH][nH]c1=O | -9.05 |
| FC(F)(F)c1cc(NC2=NCCN=C(Nc3cc(C(F)(F)F)cc(C(F)(F)F)c3)SS2)cc(C(F)(F)F)c1 | -14.1 |
| O=Cc1ccc(O)c(O)c1 | 17.6 |

Assay: NCI Yeast Anticancer Drug Screen. Data for the sgs1 mgt1 strain (AID 161);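 also: 0% = growth of cultures given vehicle only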
Settings: S. cerevisiae sgs1 mgt1 strain, at 50.0 µM, active compounds read high
How it was run: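 Test agents were incubated with a DNA-repair-mutant yeast strain. Growth was then read and compared against vehicle-treated controls.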

| Structure (SMILES) | growth inhibition |
| --- | --- |
| Cn1c2ccccc2c2nnc(NCCCCO)nc21 | 19.1% |
| O=C(c1ccccc1)c1ccc(-c2ccc(O)cc2)cc1 | 24.9% |
| CC(=O)C[n+]1ccc(C)cc1Sc1ccccc1C | 6.85% |
| Oc1ccc(CCC2CCNc3ccccc32)cc1 (configuration not stated) | -14.2% |
| Cc1ccc(O)c(N)c1 | -20.3% |
| O=[N+]([O-])c1ccc(-c2nc(N(CCO)CCO)c3ccccc3n2)o1 | 88.8% (active) |
| C/C(=N\N=C(/C)c1cccc([N+](=O)[O-])c1)c1cccc([N+](=O)[O-])c1 | 17.5% |
| Nc1ccc2c(c1)Cc1cc(N)c(N)cc1-2 | 10.9% |
| Oc1ccc2ccccc2c1CN1CCOCC1 | 32.9% |
| CC(=O)N(C)N=Nc1ccc(C)cc1 | -13.6% |
| CC(=O)c1cc(O)ccc1O | 10.3% |
| CCOC(=O)C(CCC#N)(CCC#N)C(=O)OCC | -2.2% |
| C=CCOc1ccc(Cl)cc1Cl | -0.45% |
| CCOP(=O)(NC(c1ccccc1)c1ccccc1)OCC | 30.6% |
| CC(O)C(F)(F)C(F)(F)C(F)(F)F (configuration not stated) | 19.9% |
| Cc1ccc(N2C(=O)c3cccc4c(N)c(S(=O)(=O)O)cc(c34)C2=O)cc1 | -24.7% |

| Structure (SMILES) | growth inhibition |
| --- | --- |
| CCOc1ccc2c(c1)c(C)cc(C)[n+]2CC | -13.2% |
| O=C(O)c1ccc(OCc2ccccc2)cc1 | 38% |
| O=S(Cc1ccccc1)/C(=C/NC(=S)Nc1ccccc1)c1ccccc1 (configuration not stated) | -40.1% |
| O=C1C=C[C@H](O)[C@@]2(CO)O[C@@H]12 | -14.5% |
| O=C1C=Cc2ccccc2/C1=C/c1[nH]c(=O)[nH]c1O | -9.7% |
| Cc1ccc(S(N)(=O)=O)cc1Cl | 13.2% |
| C/C(=N\Nc1ccc([N+](=O)[O-])cc1[N+](=O)[O-])c1ccc(Br)cc1 | 2.35% |
| C1CCc2onc(-c3noc4c3CCCCC4)c2CC1 | -19.1% |
| CCCCCCCCCCC(=O)CCCCCCCCCC | 8.1% |
| CC(=O)CSc1ncnc2nc[nH]c12 | -0.5% |
| COC(=O)Cc1cc(COC(C)=O)ccc1C | -0.7% |
| COc1ccc2c(Cl)cc(NC(=O)Nc3c(C)cccc3C)nc2c1 | 13.9% |
| CCOC(=O)c1ccc(Nc2sc(C(=O)c3ccc(Br)cc3)c(N)c2C#N)cc1 | 12.6% |
| CCOC(=O)c1c[nH][nH]c1=O | -3.55% |
| FC(F)(F)c1cc(NC2=NCCN=C(Nc3cc(C(F)(F)F)cc(C(F)(F)F)c3)SS2)cc(C(F)(F)F)c1 | -10.8% |
| O=Cc1ccc(O)c(O)c1 | 11.6% |
